Data from PubChem BioAssay AID1347426 (Functional Genomics Laboratory (NCATS/FGL), 2020).
Hit rate of the full screen: of about 31,000 sequences, about 1,400 (4.5%) were called active.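 The calls were made as follows: active = median seed-adjusted z-score above 1 or below -1; inactive = the rest.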 Shown is part of a subset that was picked to be rich in actives.

Assay: Novel Modifiers of Survival Motor Neuron (SMN) Protein: Gene Identification via Genome-wide siRNA Screen;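 also: luminescence tracks full-length SMN protein made from the SMN2 reporter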
Conditions: HEK293T SMN2-luciferase reporter, siRNA knockdown, 72 h; actives lie on both sides
Procedure, shortened: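 Steps: spot 1 pmol siRNA, add Lipofectamine RNAiMax in serum-free DMEM, seed HEK293T SMN2–luciferase reporter cells; incubate 72 h at 37 °C; add ONE-Glo; normalize luminescence to control siRNA, log10, MAD. Candidates: |MAD| > 1.0.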

| Sequence | median seed-adjusted z-score |
| --- | --- |
| GAAUGAAAUCAGAGUAUAATT against RNF125 | 0.204 (inactive) |
| GAACGAGUCCUUUACUACATT against GFM1 | -0.0641 (inactive) |
| GGAAUGGUUUAAAAUAGAATT against NUDT3 | 0.674 (inactive) |
| UCGUGGUUGUUAAUUUGAATT against CSNK1E | -0.796 (inactive) |
| GCACGGAAUUUGAACAGUATT against SOX17 | -0.46 (inactive) |
| GGCUGAAUUAUGACCGGAATT against PPFIA4 | 0.0399 (inactive) |
| CGAAUGCUGAGGCUACAAATT against SLC9A5 | -0.545 (inactive) |
| GACAAUAUCCUACCCAUUUTT against SLC25A16 | 0.0479 (inactive) |
| AGAGCGAGCCUUUGCUGAUTT against DAD1 | -0.45 (inactive) |
| CAAGAAUCAUUAAUACAAATT against CCL2 | 0.651 (inactive) |
| AACAGUAUCUUUCAGAAUATT against TMPRSS5 | 1.25 (active) |
| GCAGAUCUCGCUACAGGGATT against SFRS2B | -0.272 (inactive) |
| CCCUGUCUAUAAUUUCUUUTT against DGCR8 | -0.266 (inactive) |
| GAAUGUUCAAGAUCGAUUUTT against RANBP2 | 1.53 (active) |
| GGAGAGUUAAGAUCAAUGUTT against KCNB2 | 1.22 (active) |
| AGGGCUUCUUGAAUCUCUATT against GSTO2 | 0.142 (inactive) |
| GGAUUCUUGUUGGACUAAUTT against RHBDD1 | 0.00277 (inactive) |
| GGACAUACACUGAGAGUCATT against PDLIM2 | 0.267 (inactive) |
| GCAUCCUACCCGUUCCAUATT against MSX2 | -0.406 (inactive) |
| GCAUAGAAGGCUUCACGAATT against PLCH1 | -0.00634 (inactive) |
| CAAACGAUCUGAAGGUGAATT against AKTIP | -0.194 (inactive) |

| Sequence | median seed-adjusted z-score |
| --- | --- |
| CCACAAGCUGCAUAAGAGATT against SPTBN4 | -0.0625 (inactive) |
| GCUUCUUAGCUGAGGAAAATT against RDH11 | -0.241 (inactive) |
| AGCUAGGCCUGGAUAUCGATT against KRT83 | 1.15 (active) |
| GGACUUACCUUCAACCAAUTT against RSF1 | 0 (inactive) |
| GGUUCAUGUUUGCAAUCUUTT against POLR2B | -4.81 (active) |
| GCAUGAGUGUUGAUAGGUATT against AGTR2 | 0.204 (inactive) |
| CACUACUAAAAACCUAAAATT against EFHD2 | 0.874 (inactive) |
| CACUAAAUGUGACUCCUGATT against TTC5 | -0.296 (inactive) |
| CGACAGAGGCAGACACAGATT against BATF | -0.0501 (inactive) |
| GCAAAACAGCGGCAGAACATT against ATP8B2 | -0.268 (inactive) |
| GUUAUACUGUGAGAUCUAATT against GPR160 | -0.278 (inactive) |
| AGAGCAUUCACAAACUGAATT against RBM8A | 0 (inactive) |
| GGACAUCCUGUCAUAGAAATT against UTP3 | -1.08 (active) |
| GGACCAACCCAGAAUCGUATT against MAOB | 0 (inactive) |
| GCGGCUCCAUUUACCAGAATT against VDAC1 | 0.133 (inactive) |
| CGAUAUUUAUCCUUACCUATT against SLC9A2 | -1.02 (active) |
| CAACCUCACUGACCGGCAATT against HOXD11 | -0.185 (inactive) |
| UCACGUAGAGUCAUAUUUATT against HNRPA1P4 | -0.906 (inactive) |
| CUGGCUACGUGAAUGUGCATT against ZDHHC12 | -0.0312 (inactive) |
| CAUUCAAAUUUACCCUGUATT against POLR2H | -2.74 (active) |
| CUAUGGACCAGUCAAAUAATT against NDUFB7 | -0.379 (inactive) |
